From PubChem BioAssay
The list is not random: actives were taken first. Their share in the collection is about 2.4%.
STAT3 inh: STAT3 signaling inhibition. inhibition, % at 5.5 µM. U3A cells, IL-6 STAT3-luciferase reporter, luminescence; host cell line lacks STAT1. hit rate 0.89% among 190,000. AID 862;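 active means inhibition above the mean inhibition across all screened compounds plus 3 SD, cut at about 44% in these data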;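 further: 0% = DMSO only wells and 100% = 100 µM nifuroxazide control wells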
C8 TRAIL sens: sensitizes caspase-8 expressing cells to TRAIL. inhibition (viability loss, TRAIL sensitization), % at 10 µM. AID 624354. hit rate 1% among 360,000. NB7+C8 cells + TRAIL, ATPlite viability luminescence;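 active means compounds causing at least 50% loss of cell viability in the single-dose screen, relative to plate controls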
HSP90 refold inh: inhibitors of HSP90 luciferase refolding in rabbit reticulocyte lysate. luciferase refolding luminescence, 3 h. inhibition, % at 5.6 µM. hit rate 0.91% among 290,000;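 active means inhibition above the screen-wide mean plus 3 SD, computed separately per campaign, cut at about 16% in these data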;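 further: 0% = DMSO wells and 100% = 60 µM geldanamycin wells; inhibitors lower the luminescence because luciferase stays unfolded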
HSF1 inh: HSF1 inhibition; NIH3T3-HGL HSE-luciferase, MG132-induced, luminescence 8 h; hits give low values; activity change, negative = inhibition, % at 7.5 µM (by protocol); hit rate 0.77% among 300,000;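 active means more than half of replicate wells show activity change below -50%, luminescence cut by over half; inconclusive means some wells, but at most half, below -50%; inactive means no replicate well below -50%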;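 further: luciferase reports HSF-1 transcriptional activity via heat shock element; 0% = median of DMSO wells and -100% = zero luminescence signal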
PPC-1+TRAIL kill: compounds killing PPC-1 cancer cells with TRAIL present (potentiator screen, no TRAIL-free arm); PPC-1 cells + TRAIL, ATPLite viability luminescence; hit rate 0.41% among 220,000; AID 1443; cell killing (% activity), % at 4 µM or 5 µM;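 active means cell killing above 50% in the first pass at 4 µM, then a duplicate retest at 5 µM averaging 50% or more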;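 further: plate controls were cells with TRAIL plus DMSO for no effect and medium-only wells lacking cells for full effect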
STAT1 inh: STAT1 signaling inhibition; hit rate 0.35% among 200,000; NIH 3T3 STAT1-luciferase reporter, IFN-gamma, luminescence; inhibition, % at 5.5 µM;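 active means inhibition above a set limit, the mean inhibition across all tested compounds plus 3 SD, cut at about 34% in these data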;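 further: 0% = IFN-gamma with DMSO and 100% = IFN-gamma with 300 µM nifuroxazide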
Active calls of the source: *; ? = inconclusive; . = no result given.

SMILES	STAT3 inh	C8 TRAIL sens	HSP90 refold inh	HSF1 inh	PPC-1+TRAIL kill	STAT1 inh
Cc1cc(C(C)(C)C)oc1C(=O)N(CC(=O)NC1CCCC1)c1c(C)cccc1C	3.9	-5.2	-0.2	-52.8*	-7.7	0.3
Cc1nc(CNS(=O)(=O)c2ccc(Br)cc2)cs1	.	0.0	-2.1	-5.7	.	.
CCCN(C(=O)CSc1n[nH]c(-c2ccc(OC)cc2)n1)c1c(N)n(Cc2ccccc2)c(=O)[nH]c1=O	.	21.5	.	8.7	.	.
c1ccc(OCCSc2nc3ccccc3o2)cc1	18.9	-7.2	-3.0	-61.3*	21.7	-12.1
COc1ccc(OC)c(N=C2SCCCN2C(=O)c2ccc(N3C(=O)CCC3=O)cc2)c1	.	.	.	-68.4*	.	.
N/C(=N\OC(=O)c1cc(Br)ccc1Cl)c1ccccn1	-16.2	48.1	1.3	19.0	36.5	-27.5
O=C(CCCCn1c(=O)[nH]c2ccsc2c1=O)NCCc1ccccc1	5.6	-20.7	2.6	-2.0	1.3	4.2
O=C(Nc1ccc2c(c1)OCO2)c1ccc2c(c1)OCO2	36.4	71.5*	6.5	11.9	48.1	-35.9
COCCNC(=O)C1CCCN(C(=O)c2ccc(F)c(C)c2)CC1 (centres undefined)	.	11.8	.	.	.	.
O=C(C(Cc1ccccc1)n1cccc1)N1CCN(c2cccc(Cl)c2)CC1 (centres undefined)	3.7	-0.7	4.0	-0.1	8.4	4.2
Cc1ccc(S(=O)(=O)N2C[C@H]3[C@H]4C(=O)N(C5CCCCC5)C(=O)[C@H]4CC(=O)[C@H]3[C@@H]2c2cccc3ccccc23)cc1	.	59.7*	.	.	.	.
Nc1c2c(nc3ccccc13)N(c1ccccc1)CC2	.	-6.9	.	-53.4*	19.0	.
CCOC(=O)C1(CCOc2ccccc2)CCN(Cc2cccc(F)c2)CC1	.	22.0	2.1	1.8	.	.
Cn1c2nc(=O)n(-c3ccccc3)c(=O)c-2nc2c1CCCC2	.	-12.0	.	.	.	.
CCN(CC)C(=O)C1CCCN(c2ccc([N+](=O)[O-])cc2/C=N/NC(=O)c2ccc([N+](=O)[O-])cc2)C1 (centres undefined)	1.2	3.5	-5.1	-78.4*	5.1	-0.4
O=C(Nc1ccc(OCC(=O)N2CCOCC2)cc1)c1ccccc1Cl	.	83.3*	13.2	0.7	.	.
COc1cc2sc3ccc(-c4ccc(CN5CCOCC5)cc4)cc3c(=O)c2cc1OC	.	52.9*	.	.	.	.
CN(C)Cc1c(-c2ccc(Cl)cc2)nc2ccccn12	8.7	3.4	1.6	20.3	3.7	-47.9
COC(=O)c1cc(S(=O)(=O)NCC(C)c2ccccc2)c[nH]1 (centres undefined)	.	-0.5	.	.	.	.
NS(=O)(=O)c1ccc(CCNC(=O)c2cccc(S(=O)(=O)N3CCc4ccccc43)c2)cc1	.	0.4	.	.	.	.
Brc1ccc(-c2cn3ccccc3n2)cc1	.	47.4*	14.1	19.5	29.5	.
CCn1c(O)c(C=Nc2ccccc2)oc1=S	28.0	-15.8	4.9	-67.2*	12.0	-16.8
CCCCCCN(C(=O)CCl)c1ccccc1	.	95.6*	3.9	-67.9*	22.3	.
CC(C)Cc1ccc(C(C)CC2=CCC(CN(C)C)C2=O)cc1 (centres undefined)	.	90.6*	.	.	.	.
Cc1ccc(OCC(=O)Nc2ccccc2C(N)=O)cc1	.	52.2*	-1.6	12.7	.	.
SMILES	STAT3 inh	C8 TRAIL sens	HSP90 refold inh	HSF1 inh	PPC-1+TRAIL kill	STAT1 inh
Cc1nc(C(=O)NNC(=O)c2ccccc2Cl)c(C(F)(F)F)o1	.	28.8	1.5	-4.4	2.5	.
COc1ccccc1Cc1c(-c2ccccc2)nc2ccc(Cl)cn12	.	-3.0	.	.	.	.
CCN1CCN(CCCNc2ncnc3nc[nH]c23)CC1	0.6	8.4	-1.4	-86.9*	-6.2	-0.5
CCc1nnc(NC(=O)CSc2ccc(-c3ccc(-n4cccn4)cc3)nn2)s1	.	77.3*	.	0.5	.	.
CC1CCC(C(C)C)C(NC(=O)c2ccncc2)C1 (centres undefined)	.	-0.9	.	.	.	.
O=c1[nH]c(/C(=N\O)c2ccccc2)no1	19.9	73.3*	5.8	-11.6	40.9	10.9
CCOCCOC(=O)c1ccc(-n2cncn2)nc1	-4.6	-4.3	-5.9	-85.9*	-5.4	-9.6
CCNC(=O)C1(C)CCCN(C(=O)c2nc3ccccc3s2)C1 (centres undefined)	.	-21.7	.	.	.	.
CC(C)C(=O)Nc1cccc(-c2cn3ccccc3n2)c1	-3.4	-4.3	16.2*	4.6	-5.0	-13.8
Cc1ccccc1-c1cnc(C(O)c2c(C)cccc2C)[nH]1 (centres undefined)	.	-4.3	.	.	.	.
CCC(C)CN1C(=O)CN(S(C)(=O)=O)CC1(C)C(=O)NCc1ccccc1 (centres undefined)	.	-6.2	.	.	.	.
CCOC(=O)N1CCN(C(=O)C[C@@H]2C[C@@]3(C(=O)OC)CC(C)(C)CC=C3N(Cc3ccc4c(c3)OCO4)C2=O)CC1	.	-14.2	.	.	.	.
CCOC(=O)[C@@H](NC(=O)/C=C/[C@H]1O[C@@H](n2cc(C)c(=O)[nH]c2=O)C[C@@H]1O)C(C)C	.	-1.2	.	.	.	.
COc1ccc(C(=O)NN(C)c2nc(-c3ccccc3)nnc2C(F)(F)F)cc1	10.2	20.0	0.1	-8.0	9.0	3.9
Cc1cccc(C)c1C(O)c1ncc(-c2ccccc2F)[nH]1 (centres undefined)	.	-9.6	.	.	.	.
CC(C)(C)c1ccc(OCc2ccc(C(=O)N/N=C/c3ccc(O)c(O)c3)cc2)cc1	-7.4	23.8	16.6*	-5.4	1.9	-1.0
CCC(C)n1c(SC(C)C#N)nc2ccccc2c1=O (centres undefined)	-1.8	-8.1	2.5	-85.0*	-5.6	-2.4
Cc1cccc2c(C(=O)N3CCN(c4ccccn4)CC3)cc(-c3cccc(Br)c3)nc12	.	19.6	7.4	-79.2*	.	.
Cc1ccc(-c2nnc(-c3cccc4ccccc34)o2)cc1	.	53.4*	.	.	.	.
Cc1cc([N+](=O)[O-])ccc1NC(=O)CCC(=O)N1CCCCC1	.	-0.7	-2.4	-76.5*	.	.
Cc1c(C(=O)Nc2cccc([N+](=O)[O-])c2)csc1-c1ccccc1	-7.8	57.2*	-1.8	18.5	11.7	-72.5
O=C(CCCCn1c(=O)[nH]c2ccsc2c1=O)NCc1cccnc1	-6.2	9.2	-2.1	-55.5*	8.0	1.9
CCOC(=O)c1cc(C#N)c(NCc2ccccc2)nc1C	-12.7	13.5	2.0	-72.4*	2.5	3.8
CCCCCCCCCCC(C(=O)O)C1(C(=O)O)CCC(=O)O1 (centres undefined)	.	-0.2	.	.	.	.
c1ccc2nc(-c3ccncc3)ccc2c1	9.8	-6.5	1.3	10.5	25.6	-26.7
COc1ccc(OC)c(NC(=O)C2CCCN(S(=O)(=O)c3c(C)nn(C)c3C)C2)c1 (centres undefined)	.	-1.6	.	-71.6*	.	.
Cc1ccnc(NC(=O)Nc2ccc(F)cc2)c1	6.9	13.8	-1.0	29.5	33.0	-62.9
Cc1cc(N2CCN(C)CC2)nc2ccc(NC(=O)c3cccnc3Cl)cc12	4.7	-2.8	-0.9	-58.9*	-17.3	1.2
